Assay results taken from PubChem BioAssay (NCI).
About 83,000 compounds went through this panel and 20% of them were active in at least one assay; those are over-represented in the sample as a whole.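 Single-concentration screen, 48 h exposure, 96-well plates. Endpoint: percent growth. Below 10 = active.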 The source made the active and inactive calls.

test system: OVCAR-4 ovarian; assay: NCI-60 one-dose screen, 48 h (100 = growth as untreated, 0 = no growth, -100 = all killed); settings: 10 µM unless noted

Structure (SMILES)	growth
CN1C(=O)/C(=C\c2nc([P+](c3ccccc3)(c3ccccc3)c3ccccc3)c(N3CCOCC3)o2)SC1=S	90.5% (inactive)
COc1ccc2c(c1)c(-c1nc(-c3c[nH]c4ccncc34)cs1)cn2C	-71.4% (active)
COc1ccc(C(=O)c2cc3c(N)c(C(=O)Nc4ccc(C)cc4)sc3nc2C)cc1	51.1% (inactive)
COc1cc2nc3cc([N+](=O)[O-])ccc3c(NCCNCC(C)O)c2cc1OC (stereo not given)	-32.4% (active)
Cc1sc2nc(NCCc3c[nH]c4ccc(Cl)cc34)[nH]c(=O)c2c1C	60% (inactive)
CC/C(=C(/c1ccc(Cl)cc1)c1ccc(OCCN(C)C)cc1)c1ccc(Cl)cc1	78% (inactive)
CNC(=O)c1[nH]cc(-c2ccc(OC)cc2)c1-c1cc(OC)c2c(c1OC)OCO2	96.4% (inactive)
C=CCc1c(O)c(C(=O)/C=C/c2ccccc2)c(OC)c2ccoc12	49.1% (inactive)
COc1ccc(-c2cc(-c3ccc(Cl)cc3)c(C#N)c(=O)n2Cc2ccc(C(=O)Nc3ccccc3N)cc2)cc1	76.3% (inactive)
COc1ccc(/C=C/C(=O)c2cccc(OCCCCOc3cccc(C(=O)/C=C/c4ccc(OC)c(OC)c4)c3)c2)cc1OC	32.9% (inactive)
CCOC(=O)c1ccc(NC(=O)c2nc(-c3cc(OC)c(OC)c(OC)c3)n(-c3ccc(Cl)cc3)n2)cc1	95.4% (inactive)
Cc1ccc(CNc2ccc3nc(CCC4CCCCC4)[nH]c3c2)cc1	11% (inactive)
CC(=O)c1c(C)nc(SCC(=O)Nc2cccc(O)c2)n1-c1ccc(Cl)cc1	89.1% (inactive)
Cc1ccc2c(c1)=C/C(=C\c1cc(-c3ccccc3)oc1O)C(=O)N=2	105% (inactive)
O=C(CSc1nnc(-c2cnccn2)n1-c1ccccc1)c1ccc(Cl)cc1	105% (inactive)
CCC(=C(c1ccc(OCCN2CCCCC2)cc1)c1ccc(OCCN2CCCCC2)cc1)c1ccc(Cl)cc1	-90.2% (active)
O=C(Nc1ccc(Oc2cccc(Cl)c2)c(Cl)c1)c1cnccn1	38.9% (inactive)
CCCNc1nc2ccccc2c2c1S(=O)(=O)c1ccc(Cl)cc1C2=O	13.1% (inactive)

Structure (SMILES)	growth
C=CCOC(=O)Nc1cccn([C@H](Cc2ccccc2)C(=O)NCCC(C)C)c1=O	92.7% (inactive)
N#Cc1c(-c2ccc(Cl)cc2)nc(NN2C(=O)c3ccccc3C2=O)nc1N1CCOCC1	98.7% (inactive)
N#Cc1nc(-c2ccc(F)cc2)oc1S(=O)(=O)N1CCCCC1	57.4% (inactive)
COc1ccc2cc1Oc1ccc(cc1)C[C@H]1c3c(cc4c(c3Oc3cc5c(cc3OC)CCN(C)[C@@H]5C2)OCO4)CCN1C	64.8% (inactive)
C=C1C(=O)O[C@H]2[C@H]1CC/C(COC(=O)/C=C\C(=O)NCc1ccc(Cn3c(=O)sn(CCI)c3=O)cc1)=C\CC[C@@]1(C)O[C@@H]21	48.3% (inactive)
CCOC(=O)c1c(NC(=O)c2ccc(Cl)cc2)sc2c(CN(C)C)c(O)ccc12	73.5% (inactive)
CSc1nc(N)c(NS(=O)(=O)c2ccc(C(C)=O)cc2)c(=O)[nH]1	117% (inactive)
COc1cc2c(c(OC)c1OC)CCC(c1cccc(C(=O)Nc3cccc(Cl)c3)c1)O2 (stereo not given)	70.3% (inactive)
Cc1nc2sc(C(=O)Nc3cccc4ccccc34)c(N)c2cc1C(O)c1ccccc1 (stereo not given)	60% (inactive)
COc1ccc(C(=O)N2c3ccccc3Sc3ccccc32)c(OC)c1	57.1% (inactive)
Cc1nc2sc(C(=O)Nc3ccc(Br)cc3)c(N)c2cc1C(O)c1ccccc1 (stereo not given)	59.3% (inactive)
CNc1nnc2n(-c3ccccc3)c(=O)c3cnn(-c4ccccc4)c3n12	107% (inactive)
[O-]/[N+](=C\c1ccc(-n2cc(Cc3ccccc3Cc3cn(-c4ccc(/C=[N+](/[O-])c5ccccc5)cc4)nn3)nn2)cc1)c1ccccc1	99.3% (inactive)
COc1ccc(/C=N\Nc2nc(SCCC(C)C)nc(-c3ccc(OC)cc3)c2C#N)cc1	-57.2% (active)
COC1/C=C/OC2(C)Oc3c(C)c(O)c4c(O)c(c(/C=N/Nc5ccc([N+](=O)[O-])cc5[N+](=O)[O-])c(O)c4c3C2=O)NC(=O)C(C)=C/C=C/C(C)C(O)C(C)C(O)C(C)C(OC(C)=O)C1C (stereo not given)	35% (inactive)
COc1cc(OC)c(NC(=O)c2cc3ccccc3cc2O)cc1Cl	41.4% (inactive)
CC(C)(C)[Si](C)(C)OC1[C@@H](CNC(=O)NC(=O)NC(N)=O)O[C@@H](n2cnc3c(NC(=O)Nc4ccccc4)ncnc32)[C@H]1O[Si](C)(C)C(C)(C)C (stereo not given in full)	66.7% (inactive)
